SARS 3CLpro inh – SARS-CoV 3CLpro protease inhibitors, primary screen, biochemical, quenched FRET; Replicase polyprotein 1ab (Severe acute respiratory syndrome coronavirus), P0C6X7; recombinant SARS-CoV 3CLpro, quenched FRET peptide cleavage; inhibition, % at 6 µM; hit rate 0.14% among 290,000; in the data active = inhibition above about 12%
FadD28 FP inh – inhibitors of FadD28 bisubstrate probe binding, primary screen, biochemical, fluorescence polarization, single point | Mycobacterium tuberculosis FadD28 fatty-acid-AMP ligase | inhibition, % at 12.5 µM | hit rate 0.22% among 360,000 | AID 588549, 2011; in the data active = inhibition above about 8.5%, passing the limit was not always enough
GDH-TPI counter – GDH-TPI coupling enzyme inhibitors, primary screen, artefact control for M. tuberculosis FBA inhibitor project, biochemical, absorbance, full deck; GDH-TPI coupled enzyme counterscreen, NADH absorbance; inhibition, % at 4.8 µM; hit rate 1.2% among 360,000; in the data active = inhibition above about 30%;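 note: 0% = DMSO wells and 100% = wells lacking the enzyme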
Mtb FBA inh – Mtb FBA enzyme inhibitors, primary screen, biochemical, fluorescence, strain H37Rv. Fructose-bisphosphate aldolase (Mycobacterium tuberculosis (strain ATCC 25618 / H37Rv)), …. AID 588726, 2011. hit rate 2.3% among 360,000. inhibition, % at 1 µM. purified M. tuberculosis FBA, fluorescence read-out; in the data active = inhibition above about 27%;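 note: 0% = vehicle and 100% = reference inhibitor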
Target sequence (P9WQA3 whole entry, looked up): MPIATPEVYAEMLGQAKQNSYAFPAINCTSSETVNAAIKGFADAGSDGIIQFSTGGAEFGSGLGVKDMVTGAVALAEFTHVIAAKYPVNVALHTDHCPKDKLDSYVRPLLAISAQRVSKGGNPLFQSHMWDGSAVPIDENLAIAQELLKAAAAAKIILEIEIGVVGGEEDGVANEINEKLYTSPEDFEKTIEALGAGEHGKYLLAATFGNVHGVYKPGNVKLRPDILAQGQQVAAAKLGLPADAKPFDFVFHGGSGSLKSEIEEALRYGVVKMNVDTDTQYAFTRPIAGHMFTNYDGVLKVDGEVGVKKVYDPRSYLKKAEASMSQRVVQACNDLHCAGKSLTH
BioA inh – M. tuberculosis BioA enzyme inhibitors, primary screen, biochemical, plate reader, single point, HTS; 7,8-diaminopelargonic acid synthase BioA (Mycobacterium tuberculosis); purified M. tuberculosis BioA enzyme; inhibition, % at 9.99 µM; hit rate 0.096% among 360,000; AID 602481, 2012; in the data active = inhibition above about 40%
The depositor's hits bear a star; . = no result shown; + = active, no number. In the library only some 3.1% were active in any assay of this set; here they are far more common.

SMILES	SARS 3CLpro inh	FadD28 FP inh	GDH-TPI counter	Mtb FBA inh	BioA inh
CSc1nc(NCC(C)O)c2c3c(sc2n1)CN(C)CC3 (stereo not given)	-7	-2	8	113*	12
COc1ccccc1CNC(=O)C[C@@H]1CC[C@@H]2[C@H](COC[C@H](O)CN2C(=O)Nc2ccc(C(F)(F)F)cc2)O1	.	.	.	.	0
O=c1oc(CCCO)cc2ccc(Br)cc12	.	-1	-4	1	1
O=C(CCCCCn1c(=S)[nH]c2ccc(N3CCOCC3)cc2c1=O)NCc1ccc(Cl)cc1	-2	-2	5	1	-1
O=C(N/N=C/c1ccc([N+](=O)[O-])o1)c1cc2ccccc2o1	2	-1	37*	-3	.
C[C@@H]1CCCCO[C@@H](CN(C)C(=O)Nc2ccc3c(c2)OCO3)[C@H](C)CN([C@@H](C)CO)C(=O)c2cc(NC(=O)Nc3ccc4c(c3)OCO4)ccc2O1	.	.	.	.	0
C[C@@H]1CN([C@@H](C)CO)C(=O)c2cc(NC(=O)Cn3cnnn3)ccc2O[C@@H]1CN(C)C(=O)Nc1ccccc1	.	.	.	.	16
C[C@H]1CN([C@@H](C)CO)C(=O)c2cccc(NC(=O)Nc3ccc4c(c3)OCO4)c2O[C@H]1CN(C)C(=O)NC1CCCCC1	.	.	.	.	3
COc1ccc(-c2cc(=NC(CC(C)C)C(=O)O)c3cc(C)ccc3o2)cc1 (stereo not given)	-3	-1	23	+	.
CO[C@@H]1CN(C)C(=O)c2cc(NC(=O)Nc3cccc(F)c3)ccc2OC[C@H](C)N(C(=O)C2CC2)C[C@@H]1C	.	.	.	.	2
CN1CCN(c2ccc(-c3cccc4nccn34)cn2)CC1	.	-1	30	+	11
Clc1ccc2c(c1)[C@H]1OCC[C@H]1[C@@H](c1ccco1)N2	-1	-2	6	38*	-1
CC(C)NC(=O)N1[C@H](CN(C)C(=O)c2ccccc2)[C@@H](c2ccccc2)[C@@H]1CO	.	.	.	.	1
c1ccc2c(c1)C1=NCCN1c1ccccc1-2	.	-2	8	73*	.
COc1ccc(NC(=O)Nc2ccc3c(c2)C(=O)N([C@H](C)CO)C[C@@H](C)[C@H](CN(C)S(=O)(=O)c2cn(C)cn2)O3)cc1	.	.	.	.	2
Cc1csc2ncc(C(=O)N3CCc4ccccc43)c(=O)n12	5	1	52*	5	-4
C(=N\Nc1nc2ccccc2s1)/c1cccs1	-1	1	42*	0	-4
Cc1ccc(OCC(=O)N/N=C/C=C/c2ccco2)c(Br)c1	7	1	34*	2	-1
CCOCCC(=O)Nc1ccc2c(c1)c(=O)n(C)n2Cc1cccc(C(F)(F)F)c1	.	-2	10	177*	0
CCN(CC)S(=O)(=O)c1ccc2nc(NC(=O)c3cccs3)sc2c1	3	-4	35*	19	-3
O=C(CC(=O)NC1CCCCC1)N/N=C/c1cccc2ccccc12	0	0	31*	1	0
CC(Oc1ccc(Cl)cc1Cl)C(=O)NCCN1CCOCC1 (stereo not given)	-1	0	1	-2	.
Cc1cccc(NC(=O)CN2C(=O)N/C(=C/c3cc(C)n(C(C)C)c3C)C2=O)c1	2	42*	21	-2	-1
CN1C(=O)c2cc(NC(=O)c3cccc(F)c3)ccc2OC[C@H]2O[C@@H](CC(=O)Nc3ccccc3)CC[C@H]21	.	.	.	.	3
COc1ccc(CN(C)C[C@@H]2OCCCC[C@H](C)Oc3ccc(NC(=O)NC4CCCCC4)cc3C(=O)N([C@H](C)CO)C[C@H]2C)cc1	.	.	.	.	-4
SMILES	SARS 3CLpro inh	FadD28 FP inh	GDH-TPI counter	Mtb FBA inh	BioA inh
CC(=O)N(C)C[C@H]1Oc2cc(C#Cc3ccc(F)cc3)ccc2S(=O)(=O)N([C@@H](C)CO)C[C@H]1C	.	.	.	.	2
COc1cccc(/C(O)=C2\C(=O)C(=O)N(c3ccccn3)C2c2cccc(OC)c2OC)c1 (stereo not given)	2	1	41*	-5	0
COc1cc(OC)c(-c2sc(Nc3ccccc3)n[n+]2-c2ccc(F)cc2)cc1OC	2	-1	38*	9	-2
Cc1cc(C)c2cccc(N)c2n1	-6	-1	10	1	-2
O=C(NCc1ccccc1)c1ccc(=O)oc1	-1	-1	104*	0	2
COc1cc2ccccc2cc1C(=O)N/N=C/c1ccc2c(c1)OCO2	-4	.	42*	4	-1
COc1ccc(S(=O)(=O)NC(N)=NCCc2ccccc2OC)cc1	1	-2	-4	191*	0
C[C@@H]1CN([C@@H](C)CO)C(=O)c2ccccc2-c2ccccc2CO[C@@H]1CN(C)S(=O)(=O)c1ccccc1	.	.	.	.	2
CNC[C@@H]1Oc2ncc(-c3ccccc3C)cc2C(=O)N([C@H](C)CO)C[C@H]1C	.	.	.	.	-2
Cc1ccc(/C=C/C(=O)Nc2nnc(C)s2)o1	2	1	32*	2	.
COC(=O)Cc1c(C)c2ccc(O)c(CN3CCCC(C)C3)c2oc1=O (stereo not given)	-6	-3	10	.	1
N=c1c(S(=O)(=O)c2ccccc2)cc2c(=O)n3ccccc3nc2n1C1CCCC1	4	-2	9	7	.
Cc1c(OCC(=O)NCc2ccncc2)ccc2c3c(c(=O)oc12)CCCC3	0	0	3	9	1
O=S1(=O)CC/C(=N/Nc2ccccn2)c2cc(F)ccc21	2	-1	33*	1	.
CS(=O)(=O)Nc1ccc(-c2cn3cccnc3n2)cc1	-5	1	16	115*	2
O=C(C[C@@H]1CC[C@H](NC(=O)Nc2ccccc2)[C@@H](CO)O1)NCc1cccc(F)c1	.	.	.	.	-2
Cc1cc(/C=C2\SC(=S)NC2=O)cc(C)c1O	1	1	8	-2	-4
COCCCn1cnc2c(c1=O)c1nc3ccccc3nc1n2-c1ccccc1	2	-2	7	7	0
Cc1ccc(-c2cn3cccnc3n2)cc1	0	-4	7	+	0
COc1ccc(C(=O)N/C(=C/c2cccs2)C(=O)NN)cc1OC	5	-1	11	2	-4
C[C@H]1ON(c2ccccc2)[C@@H](c2ccccc2)[C@@H]1C(=O)N1C(=O)OC[C@@H]1c1ccccc1	.	.	.	.	-1
Cc1ccc(/C=N/NC(=O)c2nnn(-c3nonc3N)c2C(C)C)o1	-1	-1	44*	0	3
